# Measurements: the supplement of paper PMC10338343
# ± gives the standard deviation.
# System: MILI (PIWIL2) piRISC loaded with piRNA #1 (26 nt)
# Assay: pre-steady-state target cleavage rate (min^-1); guide: piRNA #1 5'p-UGAGGUAGUAGGUUGUAUAGUAUCCA; MIWI and MILI are mouse PIWI proteins and EfPiwi is from a freshwater sponge; tags in brackets are library labels; higher = faster piRNA-guided slicing of the target
# Details: auxiliary factor: 500 nM mouse GTSF1
# Summary of the method: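 At 33 °C in HEPES–potassium acetate buffer, a transcribed, DNA-blocked target RNA library […] was exposed for 0–8 or 0–960 min to 1 nM active affinity-purified piRISC carrying a single synthetic guide, with or without 500 nM GTSF1 partner protein. Uncleaved targets were sequenced and normalised to depth and to weakly complementary targets. With three trials pooled and k3 capped at 0.0001 min^-1, a burst-and-steady-state fit produced the pre-steady-state cleavage rate.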
# 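Note: 1 nM active piRISC with 0.1 nM target library at 33 °C single turnover.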
row,Sequence,pre-steady-state target cleavage rate
1,GGAGACCUAUGUAAACAACCUAGUACCUCA,0.00454 ± 0.0024
2,GGAGACGAUACAAUACAACCUACUAGCUCA,0.137 ± 0.023
3,GGAGACCUAUGAUAACAUCCUACAACCUCA,0.00633 ± 0.0025
4,GGAGACCUAUGAUAACAACCUACAACCUCA,0.00456 ± 0.0024
5,GGAGACCUAUCGUAUACAACCUACUACCUCA,0.057 ± 0.011
6,GGAGACCUAUCUAUACAACCAACUACCUCA,0.00522 ± 0.0024
7,GGAGACCAUACAUAACAACCUACUACCUCA,0.0246 ± 0.0068
8,GGAGACCUUACUAAACAACCAACUACCUCA,0.00386 ± 0.0036
9,GGAGACCUUACUAUAGAUCCUACUACCUCA,0.204 ± 0.017
10,GGAGACCUAACUAUACAAGCUACAACCUCA,0.182 ± 0.026
11,GGAGACCUAUCUAUACAACCUACUACCCA,0.098 ± 0.019
12,GGAGACCUAUGAUAACAACCCACUACCUCA,0.00347 ± 0.0029
13,GGAGACCUAUGAUAUGAACCUACAACCACA,< 0.0001
14,GGAGACCUAUGAUAACCAACCUACUACCUCA,0.00371 ± 0.0025
15,GGAGACCUAUGUAUACAUCCUAGUACCUCA,0.015 ± 0.0049
16,GGAGUGGAUUCAAUACAACCUACUACCUCA,0.142 ± 0.0076
17,GGAGACCUAUGUAUACAACCUACAACGUCA,0.00278 ± 0.0027
18,GGAGACCUAUGAUAUGUUGCUUCUACCUGA,< 0.0001
19,GGAGACCUAUGUAUACUACCUACUACCUCA,0.0517 ± 0.008
20,GGAGACCUUACUAUAGUACCUACUACCUCA,0.119 ± 0.0098

row,Sequence,pre-steady-state target cleavage rate
1,GGAGACCAUACUAUAAAACCUACUACCUCA,0.2 ± 0.016
2,GGAGACCUAUGUAUACAACCUACGACCUCA,0.0402 ± 0.0075
3,GGAGACGAUACAUAACAACCUACUACCUCA,0.114 ± 0.013
4,GGAGAGGAUACAAUACAACCUACUACCACA,0.146 ± 0.015
5,GGAGACCUAACAAUACUACCUACUACCUCA,0.0399 ± 0.013
6,GGAGUGGAUACUUUACAACCUACUACGUCA,0.0457 ± 0.0058
7,GGAGUGGAUUCUAAACAACCUACUACCUCA,0.143 ± 0.0089
8,GGAGACGAUACUAAACAACCUACUAGCUCA,0.111 ± 0.019
9,GGAGACCUAUGAUAUGUUGCUUGAACCUCA,< 0.0001
10,GGAGACGAUACUUUACAACCUACAACCUCA,0.0642 ± 0.013
11,GGAGACCUUACUAUACAACGUAGUACCUCA,0.015 ± 0.0045
12,GGAGACCUAUGUAUACAACCUACUAUCUCA,0.0416 ± 0.0058
13,GGAGACCUAUCAAUACAUCCUACUACCUCA,0.109 ± 0.02
14,GGAGACCUAUCUAUAUAACCUACUACCUCA,0.0723 ± 0.0089
15,GGAGACCUAUGAAGACAACCUACUACCUCA,0.00824 ± 0.0032
16,GGAGACCUAUGAAUAGAACCUACUACCUCA,0.00534 ± 0.0016
17,GGAGACCUAUGAUAACAACCUACUACCGCA,0.00318 ± 0.003
18,GGAGACCUAUGAUUACAAUCUACUACCUCA,0.00319 ± 0.0026
19,GGAGACCUAUCUAUACAACCUUCUACCACA,0.00592 ± 0.0023
20,GGAGACCAUACUAAACAACCUUCUACCUCA,0.00805 ± 0.0035
